Measured values taken from the supplement of paper PMC4206461.
A number with no mark means an inactive call.

test system: Pseudomonas aeruginosa PA14 dppBCDF deletion mutant; assay: respiration area under curve with compound as sole nitrogen source, 24 h (OmniLog AUC (arbitrary units)); higher = more respiration / better utilisation as nitrogen source, active = 2000 or more; extreme values may be limits of the assay
Protocol: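 Biolog Phenotype MicroArray plates PM6-PM8: each di/tripeptide is the sole nitrogen source. Tetrazolium reduction was read in the OmniLog every 15 min for 24 h at 37°C and summarised as area under the respiration curve (arbitrary units). Values below 2000 count as no respiration. Strain is the dipeptide ABC transporter deletion mutant.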

Row | Structure (SMILES) | respiration area under curve
1 | N[C@@H](Cc1ccccc1)C(=O)N[C@@H](CC(=O)O)C(=O)O (plate: PM8) | 0
2 | CC(C)C[C@H](NC(=O)[C@@H](N)CCCN=C(N)N)C(=O)O (plate: PM6) | 8090 (active)
3 | CC[C@H](C)[C@H](N)C(=O)N[C@@H](C)C(=O)O (plate: PM6) | 88.8
4 | NC(=O)CC[C@H](NC(=O)[C@@H](N)CCC(N)=O)C(=O)O (plate: PM6) | 4130 (active)
5 | NC(=O)CC[C@H](NC(=O)[C@@H](N)CC(=O)O)C(=O)O (plate: PM8) | 5.25
6 | C[C@H](N)C(=O)N[C@H](C(=O)O)[C@@H](C)O (plate: PM6) | 1650
7 | CC(NC(=O)C(N)CC(=O)O)C(=O)O (stereo not given) (plate: PM8) | 12.2
8 | CC(C)[C@H](NC(=O)[C@H](C)N)C(=O)O (plate: PM8) | 700
9 | CC(C)C[C@H](NC(=O)[C@@H](N)Cc1c[nH]c2ccccc12)C(=O)O (plate: PM7) | 1830
10 | C[C@H](NC(=O)[C@@H](N)Cc1ccc(O)cc1)C(=O)O (plate: PM7) | 8840 (active)
11 | NCC(=O)N[C@@H](CCCN=C(N)N)C(=O)O (plate: PM6) | 7970 (active)
12 | C[C@H](NC(=O)[C@@H]1CCCN1)C(=O)O (plate: PM7) | 103
13 | NCC(=O)N[C@@H](CO)C(=O)O (plate: PM6) | 2360 (active)
14 | N[C@@H](Cc1ccccc1)C(=O)N1CCC[C@H]1C(=O)O (plate: PM7) | 1.5
15 | NCC(=O)N[C@@H](Cc1c[nH]c2ccccc12)C(=O)O (plate: PM6) | 0
16 | N[C@@H](Cc1c[nH]c2ccccc12)C(=O)N[C@@H](CO)C(=O)O (plate: PM7) | 106
17 | N[C@@H](CC(=O)O)C(=O)N[C@@H](Cc1ccccc1)C(=O)O (plate: PM6) | 15.5
18 | N[C@@H](Cc1ccccc1)C(=O)N[C@@H](Cc1ccccc1)C(=O)O (plate: PM7) | 2740 (active)
19 | N[C@@H](CO)C(=O)N[C@@H](Cc1ccccc1)C(=O)O (plate: PM7) | 968
20 | CC(C)C[C@H](NC(=O)[C@@H](N)CC(C)C)C(=O)O (plate: PM6) | 1380

Row | Structure (SMILES) | respiration area under curve
21 | CC(C)[C@H](NC(=O)CN)C(=O)O (plate: PM6) | 124
22 | CC(C)C[C@H](N)C(=O)N[C@@H](Cc1ccccc1)C(=O)O (plate: PM6) | 3930 (active)
23 | O=C(O)[C@H](Cc1ccc(O)cc1)NC(=O)[C@@H]1CCCN1 (plate: PM7) | 8430 (active)
24 | CC(C)C[C@H](N)C(=O)N[C@H](CC(C)C)C(=O)O (plate: PM8) | 0
25 | C[C@@H](O)[C@H](N)C(=O)N[C@@H](CO)C(=O)O (plate: PM8) | 0
26 | CC(C)[C@H](N)C(=O)N[C@@H](CCC(N)=O)C(=O)O (plate: PM8) | 1010
27 | CSCC[C@H](NC(=O)[C@@H](N)Cc1ccccc1)C(=O)O (plate: PM8) | 269
28 | NCC(=O)N[C@@H](Cc1ccccc1)C(=O)O (plate: PM6) | 350
29 | O=C(O)CC(NC(=O)C1CCCN1)C(=O)O (stereo not given) (plate: PM7) | 0
30 | NC(N)=NCCC[C@H](NC(=O)[C@@H]1CCCN1)C(=O)O (plate: PM8) | 7840 (active)
31 | N[C@@H](CO)C(=O)N[C@@H](CC(=O)O)C(=O)O (plate: PM8) | 0
32 | N[C@@H](Cc1ccccc1)C(=O)NCC(=O)NCC(=O)O (plate: PM8) | 1300
33 | CC[C@H](C)[C@H](NC(=O)[C@@H](N)CC(C)C)C(=O)O (plate: PM6) | 3260 (active)
34 | NC(N)=NCCC[C@H](N)C(=O)N[C@@H](Cc1ccccc1)C(=O)O (plate: PM6) | 8100 (active)
35 | NC(=O)CC[C@H](N)C(=O)NCC(=O)O (plate: PM6) | 2500 (active)
36 | N[C@@H](Cc1ccccc1)C(=O)NCC(=O)O (plate: PM7) | 872
37 | CSCC[C@H](NC(=O)CN)C(=O)O (plate: PM6) | 0
38 | CC(C)[C@H](N)C(=O)N[C@@H](CCCN=C(N)N)C(=O)O (plate: PM7) | 11700 (active)
39 | N[C@@H](CCC(=O)O)C(=O)N[C@@H](CCC(=O)O)C(=O)O (plate: PM6) | 0
40 | CC(C)C[C@H](NC(=O)[C@@H](C)N)C(=O)O (plate: PM8) | 0
